# Results from PubChem BioAssay (NCATS).
# Inconclusive results are not listed. Activity calls are given as the source filed them. Calls follow the shape of the dose curve; as a rule, active = well fitted cell-killing curve with a large enough effect; inconclusive = small, poorly fitted or top-dose-only effect; inactive = no such curve, though single readings can be large or run the other way.
# Experiment: qHTS of pediatric cancer cell lines to identify multiple opportunities for drug repurposing: Primary screen for SK-N-MC cells (AID 1347093)
# Settings: SK-N-MC viability, CellTiter-Glo luminescence, 48 h; series mostly up to 46 µM; activity change, negative = cytotoxic: at the top concentration
# Description: Drug repurposing or repositioning has been offered as a strategy for drug development in oncology programs. This approach has special potential for childhood cancers and other rare or orphan diseases, where the expected return on new drug development has been a disincentive to pharmaceuticals.
# In this project we exploit the poly-pharmacology of drugs to discover new indications via phenotypic screening of a panel of 19 well-characterized cell lines derived from solid tumors seen in children and adolescents. The goal is to identify approved drugs with previously unrecognized anticancer properties that has the potential to reveal new mechanisms and biological processes involved in carcinogenesis or drug resistance. We employed a titration-based paradigm (quantitative high-throughput screening or qHTS), where all compounds were tested at multiple concentrations for their effect on cell viability. Concentration-response curves (CRCs) were derived directly from the primary screen, and both potency and efficacy values were used to identify compounds with robust bioactivity profiles. We screened the NIH Chemical Genomics Center (NCGC) Pharmaceutical Collection (NPC) and Mechanism Interrogation Plate (MIPE) small molecule collections of approved and investigational compounds against these cell lines; and measured metabolically active cells after 48 hours of compound treatment as a proxy for cell viability.
# Assay Submitter: Nathalia J. Martinez, National Center for Advancing Translational Sciences, National Institutes of Health, Rockville, MD, USA; email: natalia.martinez@nih.gov
# [1] Shen, M et al. Quantitative high-throughput phenotypic screening of pediatric cancer cell lines identifies multiple opportunities for drug repurposing. Oncotarget 2017 Dec 19;9(4):4758-4772. PMID 29435139.
# The cells were obtained from University of North Carolina (UNC), Pediatric Preclinical Testing Program (PPT), and Coriell Institute (CI).
# qHTS cell viability assay:
# Cells were assayed in growth media at a density of 500-1,000 cells/well. Five microliters of cells were dispensed into 1,536-well, white, solid-bottom, TC-treated plates (Greiner Bio One) using a multidrop dispenser and incubated at 37 degrees C, 5% CO2, under a humidified atmosphere for 5 hours. Twenty-three nanoliters of compounds and controls (neutral control DMSO or positive control bortezomib at final concentration of 2.3 µM) were subsequently transferred by Kalypsys pintool. For primary screens, the MIPE collection was tested at 11-point dilutions (final concentrations range from 0.78 nM to 46 µM) and the NPC collection at 8-point dilutions (final concentrations range from 0.59nM to 46 µM). Compounds tested in follow-up screens were assayed at 11-point dilutions. Cells were incubated for 48 hours, followed by addition of 3 uL of CellTiter-Glo (Promega). After a 15 min incubation at room temperature, samples were analyzed for luminescence intensity using a ViewLux High-throughput CCD imager equipped with clear filters.
# Potency is read from the fitted curve at half-maximal effect.
SMILES,"activity change, negative = cytotoxic",Potency
CC1(C)OC2CC3C4CC(F)C5=CC(=O)C=CC5(C)C4C(O)CC3(C)[C@]2(C(=O)CO)O1 (stereo not given in full),1.92% (inactive),–
N#Cc1ccc(Oc2ccc3c(c2)COB3O)cc1,–,14.8 µM (active)
COc1cc2nccc(Oc3ccc(NC(=O)Nc4ccc(F)cc4F)c(F)c3)c2cc1OC,–,3.72 µM (active)
CC(NCCc1ccc(O)cc1)C(O)c1ccc(O)cc1 (stereo not given),53.8% (inactive),–
CC=C1C2C=C(C)CC1(N)c1ccc(=O)[nH]c1C2 (stereo not given),6.09% (inactive),–
O=C(Nc1ncc(SCCN2CCCC2)s1)[C@]1(c2ccc(S(=O)(=O)C3CC3)cc2)C[C@@H]1C1CCCCC1,–,20.9 µM (active)
N=C1SC(=Cc2ccc(-c3ccc4c(c3)C(=O)NC4=O)o2)C(=O)N1c1ccc(Br)cc1,39.8% (inactive),–
CN(C)S(=O)(=O)c1ccc2c(c1)C(=Cc1cc3c([nH]1)CCCC3)C(=O)N2,–,3.72 µM (active)
CN(C)c1ccccc1CN1CCCN(Cc2ccccc2N(C)C)C1c1ccncc1,–,26.4 µM (active)
C[C@]12CCC3=C4CCC(=O)C=C4CC[C@@H]3[C@H]1CC[C@@]2(O)CC#N,4.79% (inactive),–
CCOC(=O)N1CCN([N+]([O-])=NOc2cc(ON=[N+]([O-])N3CCN(C(=O)OCC)CC3)c([N+](=O)[O-])cc2[N+](=O)[O-])CC1,-15% (inactive),–
O=C(CCCN1CCN(c2ccc(F)cc2)CC1)NC1c2ccccc2CSc2ccccc21 (stereo not given),–,20.9 µM (active)
O=C(c1ccc(C=Cc2n[nH]c3ccccc23)cc1)N1CCNCC1,–,1.18 µM (active)
CN1CCN(c2cccc(Nc3nc4c(-c5ccc(S(C)(=O)=O)cc5)cccn4n3)c2)CC1,–,1.48 µM (active)
COc1ccc(-c2ccc3ncc4c(c3c2)n(-c2ccc(N3CCNCC3)c(C(F)(F)F)c2)c(=O)n4C)cn1,–,0.0037 µM (active)
CNC(=O)c1ccc2c(C(=Nc3cccc(CN(C)C)c3)c3ccccc3)c(O)[nH]c2c1,–,23.5 µM (active)
O=c1[nH]nc(OCCCc2ccc(Cl)cc2)c(NCc2cccnc2)c1Br,–,10.5 µM (active)
Cc1cnc(Nc2cccc(CN3CCOCC3)c2)nc1Nc1cccc(S(=O)(=O)NC(C)(C)C)c1,–,2.64 µM (active)
COc1cc(N2CCN(C)CC2)ccc1Nc1nc(N)c(C(=O)c2c(Cl)cccc2Cl)s1,–,16.6 µM (active)
CCNC(=O)CCCC=CC[C@@H]1[C@H](C=CC(O)CCc2ccccc2)[C@@H](O)C[C@@H]1O (stereo not given in full),-4.47% (inactive),–

SMILES,"activity change, negative = cytotoxic",Potency
CN(C)CC[C@H](CSc1ccccc1)Nc1ccc(S(=O)(=O)NC(=O)c2ccc(N3CCN(Cc4ccccc4-c4ccc(Cl)cc4)CC3)cc2)cc1[N+](=O)[O-],–,0.0148 µM (active)
CC[C@H](CC#N)OC(=O)N[C@@H](C)c1cccc(NC(=O)Nc2ccc(-c3cnco3)c(OC)c2)c1,–,0.59 µM (active)
CC[C@H]1OC(=O)[C@H](C)[C@@H](O[C@H]2C[C@@](C)(OC)[C@@H](O)[C@H](C)O2)[C@H](C)[C@@H](O[C@@H]2O[C@H](C)C[C@H](N(C)C)[C@H]2O)[C@](C)(O)C[C@H](C)C(=NOCOCCOC)[C@H](C)[C@@H](O)[C@]1(C)O,–,16.6 µM (active)
CN(C)CCN(C)C(=O)c1ccc(NC(=O)Nc2ccc(-c3nc(N4CCOCC4)c4ccn(CC(F)(F)F)c4n3)cc2)cc1,–,0.0264 µM (active)
CCCCc1ccc(NS(=O)(=O)c2ccc(C)c(C(=O)N3CCN(c4cccc(C)c4C)CC3)c2)cc1,–,23.5 µM (active)
C[C@@H]1CCO[C@H]2Cn3cc(C(=O)NCc4ccc(F)cc4F)c(=O)c(O)c3C(=O)N12,-22.3% (inactive),–
CCCCCCCCCCCCCC(=O)N[C@H](CO)[C@H](O)c1ccc([N+](=O)[O-])cc1,–,18.7 µM (active)
Cc1ccccc1C(C(=O)NC1CCCCC1)N(C(=O)CNc1ccc(C#N)cc1)c1cccc(F)c1 (stereo not given),-22.2% (inactive),–
CC(=O)Nc1cccc(-n2c(=O)n(C3CC3)c(=O)c3c(Nc4ccc(I)cc4F)n(C)c(=O)c(C)c32)c1,–,7.43 µM (active)
O=C1Nc2ccc(I)cc2C1=Cc1cc(Br)c(O)c(Br)c1,–,8.33 µM (active)
CCC[C@@H](NC(=O)[C@@H]1[C@H]2CCC[C@@H]2CN1C(=O)[C@@H](NC(=O)[C@@H](NC(=O)c1cnccn1)C1CCCCC1)C(C)(C)C)C(=O)C(=O)NC1CC1,–,23.5 µM (active)
CSc1cccc(Nc2ncc3cc(-c4c(Cl)cccc4Cl)c(=O)n(C)c3n2)c1,–,0.0935 µM (active)
N[C@@H](CC(=O)N1CCn2c(nnc2C(F)(F)F)C1)Cc1cc(F)c(F)cc1F,–,18.7 µM (active)
C[C@@H](O)[C@H]1C(=O)N2C(C(=O)OCOC(=O)C(C)(C)C)=C(SC3CN(C4=NCCS4)C3)[C@H](C)[C@H]12,-45.4% (inactive),–
CCC(=O)NCC[C@@H]1CCc2ccc3c(c21)CCO3,14.4% (inactive),–
CC(C)(O)CC(=O)NCCn1ccc2ncnc(Nc3ccc(Oc4cccc(C(F)(F)F)c4)c(Cl)c3)c21,–,0.743 µM (active)
O=C(c1ccc(F)c(F)c1Nc1ccc(I)cc1F)N1CC(O)([C@H]2CCCCN2)C1,–,1.48 µM (active)
CC(O)=C(C#N)C(=O)Nc1ccc(C(F)(F)F)cc1,–,4.69 µM (active)
Cc1cc(C(C)Nc2ccccc2)c2nc(N3CCOCC3)cc(=O)n2c1 (stereo not given),–,0.132 µM (active)
CN(C)N=Nc1nc[nH]c1C(N)=O,–,2.64 µM (active)
